Test results: PubChem BioAssay (NCATS)
Several values for one entry are separate records, joined by “and”; a condition that tells them apart may be missing. Identical values can stand only once. Results filed as inconclusive are left out. Activity calls are given as the source filed them. Unless noted, how the calls were made is not given here.

How the values were obtained:
[1] = qHTS profiling for inhibitors of Plasmodium falciparum (3D7) proliferation (AID 743322);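 further: infected erythrocytes exposed to compound for 72 h before lysis; 100% = DMSO vehicle wells and 0% = 0.29 µM artemisinin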; conditions: P. falciparum 3D7 proliferation; at 28.7 µM (top of the series) unless noted
Method in brief: (§1)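 Erythrocytes infected with P. falciparum (0.3% parasitemia, 2.5% hematocrit) incubated with compounds 72 h at 37 C, 5% CO2. Lysis with saponin/Triton buffer containing SYBR Green I, overnight at room temperature in the dark; DNA fluorescence (485/535 nm) normalised to 0.29 uM artemisinin and DMSO.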

[2] = qHTS profiling for inhibitors of Plasmodium falciparum (DD2) proliferation (AID 743323); conditions: lower = more inhibition; at 28.7 µM (top of the series) unless noted
Method in brief: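 P. falciparum Dd2-infected erythrocytes (0.3% parasitemia, 2.5% hematocrit) exposed 72 h at 37 C, 5% CO2. Lysis with SYBR Green, overnight at room temperature, fluorescence 485/535 nm; normalized to 0.29 uM artemisinin and DMSO.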

[3] = qHTS profiling of the MIPE4 collection as inhibitors of Plasmodium falciparum (3D7) proliferation (AID 743344);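 further: scaled between DMSO vehicle wells and 0.29 µM artemisinin as full inhibition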; conditions: P. falciparum 3D7 in erythrocytes, SYBR Green DNA fluorescence, 72 h; at 28.5 µM (top of the series) unless noted
Method in brief: as §1

[4] = qHTS profiling of the MIPE4 collection as inhibitors of Plasmodium falciparum (DD2) proliferation (AID 743345); conditions: P. falciparum Dd2 in erythrocytes, SYBR Green DNA, 72 h; at 28.5 µM (top of the series) unless noted
Method in brief: as §1

[5] = qHTS profiling of the MIPE4 collection as inhibitors of Plasmodium falciparum (DD2) proliferation (Rep 2) (AID 743346); conditions: P. falciparum Dd2 in erythrocytes, SYBR Green DNA, 72 h; at 28.5 µM (top of the series) unless noted
Method in brief: as §1

[6] = qHTS profiling of the MIPE4 collection as inhibitors of Plasmodium falciparum (HB3) proliferation (AID 743347);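 further: plate controls were DMSO vehicle wells for no effect and artemisinin wells for full effect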; conditions: P. falciparum HB3 in erythrocytes, SYBR Green DNA, 72 h; at 28.5 µM (top of the series) unless noted
Method in brief: as §1

[7] = qHTS Assay for Identifying Gametocytocidal Compounds (AID 743244; active means well fitted curve in the direction sought with a large enough effect; an effect the other way counts as inactive or inconclusive; further: potency means the concentration at half of the fitted maximal effect;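 on max response: on the % scale 0 is the no-effect control and ±100 the full control effect; actives lower the fluorescent signal which means gametocytes are killed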); conditions: P. falciparum 3D7 stage III-V gametocytes, alamarBlue, 72 h; max response: stronger effect = lower value
Method in brief: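 Stage III-V P. falciparum 3D7 gametocytes, 20,000 per well, were exposed to compounds for 72 h at 37C, 5% CO2. AlamarBlue was then added for 24 h and viability was read as fluorescence at Ex 525/Em 598 nm.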

[8] = qHTS profiling for inhibitors of Plasmodium falciparum (HB3) proliferation (AID 743324; active means well fitted curve in the direction sought with a large enough effect; an effect the other way counts as inactive or inconclusive;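 further: 100% = DMSO vehicle wells and 0% = artemisinin-treated control wells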); conditions: Plasmodium falciparum HB3 blood-stage proliferation; at 28.7 µM (top of the series) unless noted
Method in brief: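 P. falciparum HB3 grown in erythrocytes (0.3% parasitemia, 2.5% hematocrit final) with compound for 72 h at 37 C, 5% CO2. Parasite DNA detected by SYBR Green after saponin/triton lysis overnight; normalized to 0.29 uM artemisinin and DMSO.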

[9] = qHTS assay for cell viability of the p53RE-bla HCT-116 cell line (AID 743292; active means well fitted curve in the direction sought with a large enough effect; an effect the other way counts as inactive or inconclusive; further: nearly all actives have a fitted effect of over 55% in size; further: potency means the concentration at half of the fitted maximal effect)
Method in brief: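 ATP-based luminescence, 16 h compound exposure at 37 C, p53RE-bla HCT-116 cells at 4,000/well.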

SMILES | remaining parasite growth % (stronger effect = lower value) [1] | activity, percent of control [2] | parasite growth, % of DMSO control [3] [%] | parasite growth remaining, % of DMSO control (lower = more inhibition) [4] [%] | parasite growth, % of control (lower = inhibition) [5] [%] | growth, % of control [6] [%] | max response [7] | remaining proliferation (% of control), lower = more inhibition [8] | Potency [9] | Potency [7]
CS(=O)(=O)c1cccc(CNc2nc(Nc3ccc4c(c3)CCC(=O)N4)ncc2C(F)(F)F)c1 | 106% | 108% | 12.1 | 14.8 | 28.9 | 10.1 |  |  |  | 
Cc1ccccc1C(OCCN(C)C)c1ccccc1 (stereo not drawn) |  |  | 64.6 | 60.2 | 40.2 | 87.3 | 21.5% (inactive) and -9.62% (inactive) and 11.5% (inactive) |  |  | 
COc1ccc(-c2ccc3c(N4CCOC[C@H]4C)nc(N4CCOC[C@H]4C)nc3n2)cc1CO | 15.5% | 19.8% | 6.01 | 9.32 | 13.1 | 7.68 |  | 10.7% |  | 
CCN(c1ccccc1)c1cc(NC)[n+](C)c(C)n1 | 76.6% | 73.7% | 47.7 | 94.6 | 58.7 | 85.9 |  | 38.1% |  | 
CC(C[N+](C)(C)C)OC(N)=O (stereo not drawn) |  |  | 102 | 101 | 96.7 | 69.1 | 11.1% (inactive) |  |  | 
Cc1c(CN2CCN(C(=O)C(C)C)CC2)sc2c(N3CCOCC3)nc(-c3cnc(N)nc3)nc12 | 12.2% | 23.2% | 12.5 | 25.7 | 14.5 | 4.71 |  |  |  | 
O=C(Nc1nc2ccccc2n1CCN1CCOCC1)c1cccc([N+](=O)[O-])c1 |  |  |  |  | 17.9 |  |  |  |  | 
NCCc1ccc(O)c(O)c1 |  |  | 74.8 | 20.2 | 39.7 | 53.9 |  |  |  | 
c1ccc([C@H]2CN3CCSC3=N2)cc1 |  |  | 92.1 | 98.3 | 63.1 | 95.1 | 4.37% (inactive) |  |  | 
CCN(CC)CCCC(C)Nc1ccnc2cc(Cl)ccc12 (stereo not drawn) | 0.37% | 2.54% | 19.3 | 10.1 | 15.1 | 41.8 |  | 0.178% |  | 
O=c1[nH]cnc2[nH]ncc12 |  |  |  |  |  |  |  |  | inactive | 
CCOc1cc(N2CCC(O)CC2)ccc1Nc1ncc2c(n1)N(C)c1ccccc1C(=O)N2C | 6.85% | 1.46% | 4.46 | 7.18 | 5.98 | 5.43 |  |  |  | 
Cc1cc2c(C(C)C)c(O)c(O)c(C=O)c2c(O)c1-c1c(C)cc2c(C(C)C)c(O)c(O)c(C=O)c2c1O | 5.05% and 5.11% | 13.9% and 10.5% | 8.6 | 15 | 19.3 | 14.8 |  | -0.222% and 1.83% | 12.6 µM (active) | 
OCCC#Cc1nc(-c2ccc(F)cc2)c(-c2ccncc2)n1CCCc1ccccc1 | 1.18% | 8.27% | 15 | 21.2 | 15.5 | 7.31 |  |  |  | 
NC(N)=NC(=O)c1nc(Cl)c(N)nc1N |  |  |  |  |  |  |  |  | inactive | 
NC(=O)c1ccc(I)c([N+](=O)[O-])c1 | 93.8% | 92.6% | 71.2 | 97.1 | 90.7 | 96 |  | 77.5% |  | 
COc1cc2c(cc1OC)CN(CCc1ccc(NC(=O)c3cccc4c(=O)c5cccc(OC)c5[nH]c34)cc1)CC2 | -0.733% | 0.466% | 5.92 | 7.47 | 10 | 4.23 |  | -0.901% |  | 
NC(=O)c1ccc(-c2nc(-c3ccc4c(c3)OCO4)c(-c3ccccn3)[nH]2)cc1 | 82.3% | 88.1% | 42.9 | 55.7 | 32.2 | 18.7 |  | 71.6% |  | 
CC(C)(C)OC(=O)CN(Cc1ccc(Cl)cc1)Cc1ccc([N+](=O)[O-])s1 | 2.82% | 3.12% | 99.5 | 19.7 | 26.7 | 51.3 |  |  |  | 
Cc1cnc(NC(=O)C2=C(O)c3ccccc3S(=O)(=O)N2C)s1 |  |  | 39 | 86.7 | 61.9 | 78.1 | 4.3% (inactive) and 13.2% (inactive) and 16.1% (inactive) |  |  | 
Cn1cnc([N+](=O)[O-])c1Sc1ncnc2nc[nH]c12 |  |  | 47.3 | 87.7 | 33.8 | 45.9 |  |  |  | 39.8 µM (active) and 1.26 µM (active)
CC[C@@H](C)[C@H](NC(=O)[C@H](CC1CCCCC1)NC(=O)c1ccno1)C(=O)N1CCC2(CCc3ccccc32)CC1 | -1.46% | -0.289% | 5.26 | 7.23 | 14 | 5.03 |  | -0.621% |  | 
CCOC(=O)N1CCC(=C2c3ccc(Cl)cc3CCc3cccnc32)CC1 |  |  | 14.5 | 56.2 | 28.5 | 13.8 |  |  |  | 
